For 7 compounds, Potency and outcome results are on record in PubChem BioAssay (Tox21).

Results filed as inconclusive are left out. The source made the active and inactive calls. Unless noted, calls come from the whole dose curve; as a rule, active = well fitted curve in the direction sought with a large enough effect in the repeat runs; inconclusive = weak or mixed curves; inactive = no such curve, though single readings can be large; an effect the other way counts as inactive or inconclusive.

The nature of test [1]: qHTS assay to identify aromatase inhibitors - cell viability counter screen (AID 743084).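 Note: cells stimulated with testosterone during compound exposure; nearly all actives have a fitted effect of over 55% in size.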
A short description of test [2]: qHTS assay to identify small molecule that activate the aryl hydrocarbon receptor (AhR) signaling pathway - cell viability counter screen (AID 743086).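 Note: HepG2 liver cells carrying the AhR DRE luciferase reporter; series mostly up to about 70 µM; nearly all actives have a fitted effect of over 45% in size.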 Summed up: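 HepG2-AhR-luc (HG2L7.5c1) cells, 4000/well, were preincubated 5 h at 37C, exposed to compound in qHTS format for 24 hr at 37C, then given CellTiter-Fluor for 30 min; viability was read as fluorescence in the reporter wells.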

The target of test [3] is Peroxisome proliferator-activated receptor gamma (Homo sapiens) (UniProt P37231). Description: qHTS assay to identify small molecule agonists of the peroxisome proliferator-activated receptor gamma (PPARg) signaling pathway (AID 743094; active = well fitted activation curve with a large enough effect in the signal ratio in the repeat runs, not every such curve was filed as active; the % refers to the signal ratio). In a few lines: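 Agonist activity was taken from a beta-lactamase reporter (FRET substrate, 1 h at room temperature) in HEK293H cells carrying a PPARg UAS-bla construct. Compounds in DMSO were incubated 17 h at 37C after a 5 h cell pre-incubation.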
Sequence of Peroxisome proliferator-activated receptor gamma (Homo sapiens) (P37231 whole entry, looked up): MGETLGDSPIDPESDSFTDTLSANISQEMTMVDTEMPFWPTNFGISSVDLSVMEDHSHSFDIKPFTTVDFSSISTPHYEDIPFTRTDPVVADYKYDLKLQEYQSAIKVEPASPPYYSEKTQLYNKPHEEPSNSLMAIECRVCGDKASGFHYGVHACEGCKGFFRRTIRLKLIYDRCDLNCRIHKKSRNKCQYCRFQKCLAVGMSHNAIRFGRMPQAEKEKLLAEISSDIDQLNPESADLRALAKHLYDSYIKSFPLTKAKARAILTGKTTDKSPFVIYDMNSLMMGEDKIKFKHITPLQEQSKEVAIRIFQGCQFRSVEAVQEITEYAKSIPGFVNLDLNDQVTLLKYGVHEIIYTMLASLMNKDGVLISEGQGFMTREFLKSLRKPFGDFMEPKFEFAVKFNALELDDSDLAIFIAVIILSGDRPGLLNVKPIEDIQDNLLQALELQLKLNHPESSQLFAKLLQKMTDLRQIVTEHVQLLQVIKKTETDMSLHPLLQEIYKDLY

The target is the same in test [4]. Description: qHTS assay to identify small molecule antagonists of the peroxisome proliferator-activated receptor gamma (PPARg) signaling pathway (AID 743191; calls by dose curve; note: series mostly up to about 63 µM; nearly all actives have a fitted effect of over 30% in size). Summed up: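 GeneBLAzer PPARg UAS-bla HEK293H cells carrying a UAS-driven beta-lactamase reporter were plated at 3000 cells/well, preincubated 5 h at 37C, then given compound for 17 h at 37C; LiveBLAzer B/G FRET substrate was read after 1 h at room temperature.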

Test [5] in a line: qHTS assay to identify small molecule antagonists of the peroxisome proliferator-activated receptor gamma (PPARg) signaling pathway - cell viability counter screen (AID 743194). Note: nearly all actives have a fitted effect of over 55% in size. Summed up:
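PPARg-UAS-bla HEK293H cells were plated, rested 5 h at 37 C, then treated with compounds plus rosiglitazone (50 nM final) for 17 h at 37 C; viability was then read by CellTiter-Glo luminescence after 30 min at room temperature.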

The nature of test [6]: qHTS assay for small molecule agonists of the antioxidant response element (ARE) signaling pathway (AID 743202; active = well fitted activation curve with a large enough effect in the signal ratio in the repeat runs, not every such curve was filed as active; the % refers to the signal ratio). Summed up:
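Steps: seed ARE-bla HepG2 cells (2,000/well); incubate 5 h at 37 C; add compounds by pin tool; incubate 16 h at 37 C; add FRET substrate; read fluorescence after 2 h at RT.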

Test [7] can be described thus: qHTS assay for small molecule activators of the heat shock response signaling pathway - cell viability counter screen (AID 743209). Note: nearly all actives have a fitted effect of over 50% in size. In a few lines:
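Cytotoxicity counter screen run in the same wells as the heat-shock bla reporter assay: HeLa HSE-bla cells, 5 h compound exposure at 37 C, viability read by CellTiter-Glo luminescence.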

A short description of test [8]: qHTS assay for small molecule activators of the heat shock response signaling pathway (AID 743210; active = well fitted activation curve with a large enough effect in the signal ratio in the repeat runs, with a control signal flat, not every such curve was filed as active; the % refers to the signal ratio;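 note: HeLa cells with beta-lactamase reporter driven by heat shock elements; series mostly up to about 63 µM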). In a few lines:
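Activation of heat shock element-controlled beta-lactamase expression is measured in HeLa cells by LiveBLAzer FRET fluorescence, with compound exposure lasting 5 h at 37 C and substrate loading 2.5 h at room temperature.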

A short description of test [9]: qHTS assay to identify small molecule agonists of the peroxisome proliferator-activated receptor delta (PPARd) signaling pathway - cell viability counter screen (AID 743211). Note: nearly all actives have a fitted effect of over 55% in size. Summed up:
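Viability of GeneBLAzer PPARd UAS-bla HEK293H cells was assessed after 17 h compound incubation at 37C, using CellTiter-Glo reagent added after the reporter read and luminescence recorded 30 min later.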

In test [10] the target is Peroxisome proliferator-activated receptor delta (Homo sapiens) (UniProt Q03181). Description: qHTS assay to identify small molecule agonists of the peroxisome proliferator-activated receptor delta (PPARd) signaling pathway (AID 743212; calls by dose curve). In a few lines: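 Cells expressing a UAS-driven beta-lactamase reporter (PPARd-bla HEK293H) were given test compounds after a 5 h settle and kept at 37 C. Reporter activity was then measured as FRET fluorescence using LiveBLAzer B/G substrate.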
Sequence of Peroxisome proliferator-activated receptor delta (Homo sapiens) (Q03181 whole entry, looked up): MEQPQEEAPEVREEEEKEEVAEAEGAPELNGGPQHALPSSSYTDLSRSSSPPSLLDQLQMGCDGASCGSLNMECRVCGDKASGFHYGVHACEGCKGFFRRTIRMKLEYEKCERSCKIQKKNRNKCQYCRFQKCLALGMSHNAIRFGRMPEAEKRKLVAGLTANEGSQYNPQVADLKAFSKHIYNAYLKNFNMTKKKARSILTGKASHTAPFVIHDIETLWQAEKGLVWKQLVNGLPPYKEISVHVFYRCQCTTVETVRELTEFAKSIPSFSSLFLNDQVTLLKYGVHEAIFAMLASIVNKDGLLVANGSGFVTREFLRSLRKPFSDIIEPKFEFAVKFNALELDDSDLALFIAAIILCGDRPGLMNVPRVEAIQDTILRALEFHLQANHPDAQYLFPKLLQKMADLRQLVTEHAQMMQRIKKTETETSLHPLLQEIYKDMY

A short description of test [11]: qHTS assay to identify small molecule antagonists of the peroxisome proliferator-activated receptor delta (PPARd) signaling pathway - cell viability counter screen (AID 743213). Note: nearly all actives have a fitted effect of over 50% in size. Summed up:
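In this counter screen, HEK293H cells carrying a UAS-beta-lactamase reporter are co-treated with test compounds and 300 nM L165041 (final) for 17 h at 37 C; cell viability is quantified by CellTiter-Glo luminescence.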

Test [12] is described as follows: qHTS assay to identify small molecule agonists of the farnesoid-X-receptor (FXR) signaling pathway - cell viability counter screen (AID 743218). Note: nearly all actives have a fitted effect of over 45% in size. Summed up: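 Viability counter screen in the same wells: CellTiter-Glo luminescence, 30 min room-temperature incubation, measured after the beta-lactamase read. Cells were GeneBLAzer FXR-UAS-bla HEK 293T, compound-treated 16 h at 37C.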

The nature of test [13]: qHTS assay to identify small molecule antagonists of the farnesoid-X-receptor (FXR) signaling pathway - cell viability counter screen (AID 743221; active = well fitted cell-killing curve with a large enough effect in the repeat runs, not every such curve was filed as active; note: nearly all actives have a fitted effect of over 50% in size). In a few lines:
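Quantitative HTS of the Tox21 10K library run in parallel with the beta-lactamase reporter read. HEK 293T cells carrying a UAS-driven bla reporter got compound and 50 uM CDCA (final) for 16 h; ATP-based luminescence followed.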

In test [14] the target is Vitamin D3 receptor (Homo sapiens) (UniProt P11473). Briefly: qHTS assay to identify small molecule agonists of the vitamin D receptor (VDR) signaling pathway (AID 743222; calls by dose curve). Summed up: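 Agonist mode, beta-lactamase reporter: fluorescence from LiveBLAzer B/G FRET substrate (2 h, room temperature) read after 16 h compound treatment at 37 C of VDR-bla cells, which were pre-incubated 4 h after seeding.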
Sequence of Vitamin D3 receptor (Homo sapiens) (P11473 whole entry, looked up): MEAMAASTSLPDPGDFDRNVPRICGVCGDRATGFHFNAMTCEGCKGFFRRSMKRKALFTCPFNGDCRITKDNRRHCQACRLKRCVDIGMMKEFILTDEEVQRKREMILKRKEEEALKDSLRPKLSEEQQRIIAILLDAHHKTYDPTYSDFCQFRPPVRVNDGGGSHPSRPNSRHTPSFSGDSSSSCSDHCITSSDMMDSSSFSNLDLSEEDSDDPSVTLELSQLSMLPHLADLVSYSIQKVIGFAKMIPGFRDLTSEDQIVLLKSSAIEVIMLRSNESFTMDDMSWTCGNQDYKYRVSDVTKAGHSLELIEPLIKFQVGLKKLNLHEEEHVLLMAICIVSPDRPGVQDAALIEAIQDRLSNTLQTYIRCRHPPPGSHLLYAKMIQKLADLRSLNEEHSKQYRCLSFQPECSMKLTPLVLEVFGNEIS

Test [15] is described as follows: qHTS assay for small molecule agonists of the antioxidant response element (ARE) signaling pathway - cell viability counter screen (AID 743203; calls by dose curve; note: nearly all actives have a fitted effect of over 55% in size). In a few lines:
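Viability counter screen: CellTiter-Glo luminescence, read after 30 min at room temperature, in ARE-bla HepG2 wells. Compound exposure lasted 16 h at 37C/5% CO2, following a 5 h pre-incubation of the cells after plating.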

Test [16] addresses Bile acid receptor (Homo sapiens) (UniProt Q96RI1). Briefly: qHTS assay to identify small molecule antagonists of the farnesoid-X-receptor (FXR) signaling pathway (AID 743217; active = well fitted inhibition curve with a large enough effect in the signal ratio in the repeat runs, not every such curve was filed as active; the % refers to the signal ratio). In a few lines:
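Antagonist mode: chenodeoxycholic acid at 50 uM final stimulates a UAS-driven beta-lactamase reporter in HEK 293T FXR-bla cells during 16 h, 37C compound exposure. Read-out is FRET substrate fluorescence after 2 h at room temperature.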

Test [17] shares this target. Briefly: qHTS assay to identify small molecule agonists of the farnesoid-X-receptor (FXR) signaling pathway (AID 743220; active = well fitted activation curve with a large enough effect in the signal ratio in the repeat runs, not every such curve was filed as active; the % refers to the signal ratio). In a few lines: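 FXR-UAS-bla HEK 293T cells carrying a UAS-driven beta-lactamase reporter were plated for 5 h at 37C/5% CO2, then exposed to DMSO-dissolved Tox21 10K compounds for 16 h at 37C. A LiveBLAzer B/G FRET substrate was loaded for 2 h at room temperature before fluorescence reading.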

Test [18] addresses Vitamin D3 receptor (Homo sapiens) (UniProt P11473). Description: qHTS assay to identify small molecule antagonists of the vitamin D receptor (VDR) signaling pathway (AID 743223; active = well fitted inhibition curve with a large enough effect in the signal ratio in the repeat runs, not every such curve was filed as active; the % refers to the signal ratio). Summed up: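 Fluorescence from LiveBLAzer B/G FRET substrate, read after 2 h at room temperature, reflects beta-lactamase reporter activity in VDR-bla cells treated 16 h at 37C with compounds and agonist 1alpha,25-dihydroxyvitamin D3 (3 nM final).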

The target in test [19] is Aryl hydrocarbon receptor (Homo sapiens) (UniProt P35869). Briefly: qHTS assay to identify small molecule that activate the aryl hydrocarbon receptor (AhR) signaling pathway (AID 743085).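 For activation: HG2L7.5c1 human HepG2 liver cells with stably integrated DRE-driven firefly reporter; series mostly up to about 70 µM.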 Note: nearly all actives have a fitted effect of over 15% in size. Note: potency is the fitted concentration of half-maximal effect. In a few lines:
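Steps: seed HepG2-AhR-luc cells; allow 5 h at 37C; pin-transfer test compound or vehicle; incubate 24 h at 37C; add viability dye (30 min, 37C) and read fluorescence; add luciferase substrate (30 min, RT) and read luminescence.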

Test [20] concerns the target Peroxisome proliferator-activated receptor delta (Homo sapiens) (UniProt Q03181). Description: qHTS assay to identify small molecule antagonists of the peroxisome proliferator-activated receptor delta (PPARd) signaling pathway (AID 743215; active = well fitted inhibition curve with a large enough effect in the signal ratio in the repeat runs, not every such curve was filed as active; the % refers to the signal ratio;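 note: cells stimulated with agonist L165041 at 300 nM final during compound exposure; series mostly up to about 62 µM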). Summed up: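 Agonist L165041 (300 nM final) added with compound to PPARd-bla HEK293H UAS-bla reporter cells; 17 h incubation at 37 C. Read-out: LiveBLAzer FRET substrate, 2 h at room temperature, fluorescence intensity.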

Sequence of Aryl hydrocarbon receptor (Homo sapiens) (P35869 whole entry, looked up): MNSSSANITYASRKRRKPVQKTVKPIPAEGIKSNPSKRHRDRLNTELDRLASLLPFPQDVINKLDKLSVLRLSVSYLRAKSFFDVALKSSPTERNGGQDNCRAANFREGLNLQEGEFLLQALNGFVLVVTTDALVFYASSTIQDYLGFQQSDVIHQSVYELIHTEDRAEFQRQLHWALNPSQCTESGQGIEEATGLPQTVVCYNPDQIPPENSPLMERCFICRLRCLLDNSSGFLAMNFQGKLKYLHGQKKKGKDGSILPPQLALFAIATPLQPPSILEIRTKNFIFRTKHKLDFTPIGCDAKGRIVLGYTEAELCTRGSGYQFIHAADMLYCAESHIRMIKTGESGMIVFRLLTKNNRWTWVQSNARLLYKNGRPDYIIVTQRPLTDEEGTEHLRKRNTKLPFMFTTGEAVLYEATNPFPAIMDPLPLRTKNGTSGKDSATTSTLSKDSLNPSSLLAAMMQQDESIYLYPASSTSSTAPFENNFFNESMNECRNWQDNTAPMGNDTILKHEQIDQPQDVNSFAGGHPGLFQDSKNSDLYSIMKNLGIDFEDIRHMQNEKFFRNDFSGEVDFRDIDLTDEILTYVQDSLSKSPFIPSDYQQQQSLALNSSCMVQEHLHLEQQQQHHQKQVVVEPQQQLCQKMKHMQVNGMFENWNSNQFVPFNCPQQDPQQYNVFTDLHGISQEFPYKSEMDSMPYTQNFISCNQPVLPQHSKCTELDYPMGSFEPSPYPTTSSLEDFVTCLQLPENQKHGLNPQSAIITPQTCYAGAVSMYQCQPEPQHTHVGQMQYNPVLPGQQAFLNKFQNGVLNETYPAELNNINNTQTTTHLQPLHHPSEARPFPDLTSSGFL
Sequence of Bile acid receptor (Homo sapiens) (Q96RI1 whole entry, looked up): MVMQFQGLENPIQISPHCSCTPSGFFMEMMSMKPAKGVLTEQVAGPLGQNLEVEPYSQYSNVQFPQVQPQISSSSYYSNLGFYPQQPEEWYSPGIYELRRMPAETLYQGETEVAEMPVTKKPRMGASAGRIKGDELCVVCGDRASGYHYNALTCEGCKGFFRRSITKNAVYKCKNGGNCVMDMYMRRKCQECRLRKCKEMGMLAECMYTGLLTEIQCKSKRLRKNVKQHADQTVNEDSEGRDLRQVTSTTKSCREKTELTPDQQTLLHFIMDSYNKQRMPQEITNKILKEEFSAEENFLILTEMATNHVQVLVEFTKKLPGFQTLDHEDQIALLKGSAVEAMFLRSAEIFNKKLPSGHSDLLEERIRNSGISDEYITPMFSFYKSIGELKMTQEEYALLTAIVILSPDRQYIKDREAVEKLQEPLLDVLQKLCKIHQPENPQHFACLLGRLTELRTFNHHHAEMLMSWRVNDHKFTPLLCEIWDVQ

Turning to `NC(=O)C1(N2CCCCC2)CCN(CCCC(=O)c2ccc(F)cc2)CC1`, the Potency result in test [1], in [2], in test [4], in test [6] and in test [12] was “inactive” each time. For the same compound, the compound was classed as inactive in test [3], in test [5], in [7], in test [8], in test [9] and in [10]. Moreover, the compound was classed as inactive in test [11], in test [13] and in test [14].

On to `Cc1ccccc1N1CCN(CCc2nnc3n2CCCC3)CC1`, for which the Potency result in [1], in test [2], in [4] and in test [6] was “inactive” throughout. For the same compound, the compound was called inactive in test [3], in test [5], in test [15], in [7], in test [8] and in test [9]. In addition, the outcome in [10], in test [11], in test [16], in test [17], in test [13] and in test [14] was inactive. In test [18], the outcome was inactive.

As to `CN[C@@H]1[C@H](O)[C@H](NC)[C@H]2O[C@@]3(O)C(=O)C[C@@H](C)O[C@H]3O[C@@H]2[C@H]1O`, the Potency entry in test [1], in test [2], in [4], in test [6] and in test [12] was “inactive” throughout. The call in test [3], in [5], in test [15], in test [7], in [8] and in test [9] was inactive. Further, the compound was called inactive in [11], in [16], in test [13], in [14] and in test [18].

As for `CCC1Nc2cc(Cl)c(S(N)(=O)=O)cc2S(=O)(=O)N1` (stereo unspecified), the Potency entry in test [1], in [19], in test [2] and in test [6] was “inactive” throughout. The outcome in test [5], in test [10], in test [11], in test [20], in test [16] and in test [17] was inactive. In addition, the compound was classed as inactive in test [13], in [14] and in [18].

For the compound `Cc1ccc2c(c1)c1c3n2CCNC3CCC1` (stereo unspecified), the Potency result in test [1], in test [6] and in test [12] was “inactive” each time. Also, in test [19], the Potency was 10.6 µM (active). Besides, the outcome in [7], in [9], in test [16], in test [17], in test [13] and in test [18] was inactive.

On to `COc1cc2c(Nc3ccc(Br)cc3F)ncnc2cc1OCC1CCN(C)CC1`, for which the Potency result in test [1], in test [19], in test [4], in test [6] and in [12] was “inactive” throughout. For the same compound, the result in [3], in test [5], in [15], in test [7], in [8] and in test [9] was inactive. In addition, the compound was called inactive in test [10], in test [11], in test [16], in [17] and in [13].

Consider `COc1cc(C=O)ccc1OC(=O)C(C)C`, for which the Potency entry in test [1], in test [2], in [6] and in test [12] was “inactive” each time. In addition, the call in test [3], in test [5], in test [15], in test [7], in [8] and in [9] was inactive. Also, the compound was called inactive in [10], in test [11], in test [20], in [13] and in test [14].
